In the library only some 3.5% were active in any assay of this set; here they are far more common.
TEAD-YAP inh: TEAD-YAP interaction inhibition, primary screen, TEAD-YAP interaction inhibitor project, luminescence, HEK-TIYL cells. TEAD-Gal4/YAP UAS-luciferase luminescence. inhibition, % at 9.12 µM. 640,000 tested, 1.4% active. AID 1259422, 2018; in the data active = inhibition above about 32%;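 also: 0% = median of test compound wells and 100% = reference inhibitor wells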
FBW7 act: FBW7 E3 ligase activators, primary screen, biochemical, AlphaScreen, human | normalized activity (activation), % at 26.1 µM | 650,000 tested, 0.13% active | F-box/WD repeat-containing protein 7 (Homo sapiens), Q969H0 | AlphaScreen FBW7–phospho-cyclin E peptide binding, activator screen; in the data active = normalized activity above about 1.9%;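 also: purified mutant Fbw7 with reduced substrate affinity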
Target sequence (Q969H0 whole entry, looked up): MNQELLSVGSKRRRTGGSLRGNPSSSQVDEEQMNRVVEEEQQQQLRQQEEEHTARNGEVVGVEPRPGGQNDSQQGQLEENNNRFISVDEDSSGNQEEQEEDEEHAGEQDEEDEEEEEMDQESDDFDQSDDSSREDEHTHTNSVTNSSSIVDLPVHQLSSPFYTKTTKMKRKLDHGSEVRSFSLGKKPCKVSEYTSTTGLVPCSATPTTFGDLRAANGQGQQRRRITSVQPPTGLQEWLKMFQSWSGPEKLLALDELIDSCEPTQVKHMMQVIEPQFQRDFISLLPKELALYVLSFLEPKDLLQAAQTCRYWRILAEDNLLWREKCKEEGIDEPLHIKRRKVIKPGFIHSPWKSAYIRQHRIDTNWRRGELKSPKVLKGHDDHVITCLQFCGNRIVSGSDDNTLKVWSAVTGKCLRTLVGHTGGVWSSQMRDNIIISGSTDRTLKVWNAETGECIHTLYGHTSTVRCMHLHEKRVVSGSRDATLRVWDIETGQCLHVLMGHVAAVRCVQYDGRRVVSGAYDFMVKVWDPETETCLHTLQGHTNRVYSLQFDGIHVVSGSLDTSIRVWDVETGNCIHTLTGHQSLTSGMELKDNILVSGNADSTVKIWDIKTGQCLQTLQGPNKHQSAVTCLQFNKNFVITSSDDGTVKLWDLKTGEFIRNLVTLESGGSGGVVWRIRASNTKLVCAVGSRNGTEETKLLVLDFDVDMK
GPR151 ag: activators of human GPR151, primary screen, cell-based, PathHunter beta-arrestin, luminescence | activation, % at 11.2 µM | G-protein coupled receptor 151 (Homo sapiens), Q8TDV0 | 650,000 tested, 1% active | PathHunter beta-arrestin GPR151 cells; in the data active = activation above about 4.9%;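 also: 0% = median of compound wells and 100% = cells with positive control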
MITF inh: MITF inhibitors, primary screen, biochemical, AlphaScreen, human | Microphthalmia-associated transcription factor (Homo sapiens), O75030 | AID 1259374, 2018 | AlphaScreen MITF homodimerization, bead proximity signal | 650,000 tested, 0.91% active | inhibition, % at 2.6 µM; in the data active = inhibition above about 50%;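 also: 0% = vehicle wells with protein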
* = called active by the depositor.

`COc1ccc(CCNc2nc(NCc3ccc4c(c3)OCO4)nc3nc[nH]c23)cc1` gave TEAD-YAP inh 5, FBW7 act 0, GPR151 ag -1 and MITF inh -6.
`CC(=O)N[C@@H](Cc1cccc(C)c1)c1nc2ncc(-c3ccncc3)cc2[nH]1` gave TEAD-YAP inh 46*, FBW7 act 0, GPR151 ag -1 and MITF inh -4.
For Cc1ccc(C(=O)CN2C(=O)C(C#N)C3(CCCCC3)C(C#N)C2=O)cc1 (centres undefined) the results were TEAD-YAP inh -2, FBW7 act 0, GPR151 ag 0 and MITF inh -12.
For O=C(CCc1ccccc1)Nc1ccc(Oc2ccc3c(c2)C(=O)NC3=O)cc1 the results were TEAD-YAP inh 52*, FBW7 act 0, GPR151 ag 0 and MITF inh -3.
CNC(=O)c1ccc(Nc2cc(Nc3ccccc3C(=O)NC)c(C(F)(F)F)cn2)nc1 was read as TEAD-YAP inh 88*, FBW7 act 0, GPR151 ag -1 and MITF inh 13.
Screening COc1ccc(-c2nc(NCCN(C(C)C)C(C)C)c3ncn(-c4ccsc4)c3n2)cc1 returned TEAD-YAP inh 7, FBW7 act 0, GPR151 ag -1 and MITF inh -8.
CC(C)NCCCOc1ccc(Cl)cc1Br was read as TEAD-YAP inh 32*, FBW7 act 0, GPR151 ag -1 and MITF inh 14.
For O=C(CSc1nc2c(sc(=S)n2Cc2ccco2)c(=O)n1-c1ccc(F)cc1)NCC1CCCO1 (centres undefined) the results were TEAD-YAP inh 3, FBW7 act 0, GPR151 ag 1 and MITF inh 10.
CCc1cc(NCc2cccs2)n2nc3nc(C)cc(C)c3c2n1 was read as TEAD-YAP inh -3, FBW7 act 0, GPR151 ag 0 and MITF inh -8.
`Cc1ccc(C(=O)Nc2ccc(F)cc2)c(Cl)c1` gave TEAD-YAP inh 62*, FBW7 act 0, GPR151 ag -3 and MITF inh 5.
O=C(/C=C/c1ccc([N+](=O)[O-])cc1)Nc1cccc(C(=O)c2ccc(F)cc2)c1 was read as TEAD-YAP inh 38*, FBW7 act 0, GPR151 ag 2 and MITF inh 6.
For N#Cc1c(Cl)nc(Nc2cccc(F)c2)c(Cl)c1Cl the results were TEAD-YAP inh 21, FBW7 act 0, GPR151 ag -1 and MITF inh 1.
COc1cccc(C(=O)Nc2cccc(OC(=O)c3ccc(Br)cc3)c2)c1 was read as TEAD-YAP inh 44*, FBW7 act 0, GPR151 ag -2 and MITF inh 3.
O=C(Nc1cccc(C(=O)O)c1)/C(=C/c1ccc([N+](=O)[O-])cc1)NC(=O)c1ccccc1 was read as TEAD-YAP inh -1, FBW7 act 0, GPR151 ag -2 and MITF inh -3.
O=C(c1nn(C23CC4CC(CC(C4)C2)C3)cc1[N+](=O)[O-])N1CCOCC1 was read as TEAD-YAP inh 7, FBW7 act 0, GPR151 ag -2 and MITF inh 14.
Oc1c(CN2CCOCC2)ccc2cccnc12 was read as TEAD-YAP inh 16, FBW7 act -1, GPR151 ag 1 and MITF inh 95*.
For CCOc1ccccc1CN1CCC(N2CCOCC2)CC1 the results were TEAD-YAP inh -6, FBW7 act 0, GPR151 ag -1 and MITF inh 50.
Screening NC(=O)c1ccc(-c2cc(NCc3ccccc3)ncn2)cc1 returned TEAD-YAP inh -1, FBW7 act 0, GPR151 ag 2 and MITF inh -5.
`Cc1ccnc(NC(c2cccs2)c2ccc3cccnc3c2O)c1` (centres undefined) gave TEAD-YAP inh 52*, FBW7 act -2, GPR151 ag 0 and MITF inh 9.
Screening Oc1cccc2ccc(/C=C/c3ccc4c(c3)OCCO4)nc12 returned TEAD-YAP inh 92*, FBW7 act 0, GPR151 ag -10 and MITF inh -2.
For O=C(CSCc1ccc(Cc2ccc(CSCC(=O)Nc3ccccc3)cc2)cc1)Nc1ccccc1 the results were TEAD-YAP inh 35*, FBW7 act 0, GPR151 ag -1 and MITF inh 11.
O=C(COC(=O)c1cc([N+](=O)[O-])ccc1Cl)Nc1ccc2[nH]c(=O)[nH]c2c1 was read as TEAD-YAP inh -16, FBW7 act 0, GPR151 ag -1 and MITF inh 4.
`Nc1ccccc1S(=O)(=O)NCc1cc(Cl)cc(Cl)c1` gave TEAD-YAP inh -4, FBW7 act 1, GPR151 ag 1 and MITF inh 4.
Screening N#Cc1cc2c(N)c(C(=O)c3ccc4c(c3)OCO4)sc2nc1N returned TEAD-YAP inh -1, FBW7 act 5.1*, GPR151 ag 1 and MITF inh -1.
COc1cc(C2C=C(c3ccc(Cl)cc3)Nc3nnnn32)cc(OC)c1OC (centres undefined) was read as TEAD-YAP inh 55*, FBW7 act 1, GPR151 ag -1 and MITF inh 23.
For Cc1ccc(S(=O)(=O)N2CCCCC2CCNC(=O)C(=O)NCc2ccccc2)cc1 (centres undefined) the results were TEAD-YAP inh 46*, FBW7 act 0, GPR151 ag 1 and MITF inh 3.
For CCC(CO)Nc1ccc2ncc(-c3cccc(OC)c3)n2n1 (centres undefined) the results were TEAD-YAP inh 57*, FBW7 act -1, GPR151 ag -1 and MITF inh 8.
`O=C(N/N=C/c1ccc(N2CCOCC2)o1)c1ccccc1` gave TEAD-YAP inh -32, FBW7 act 0, GPR151 ag 0 and MITF inh 16.
`C(=N\c1nc2ccccc2[nH]1)/c1nc2ccccc2[nH]1` gave TEAD-YAP inh -57, FBW7 act 0, GPR151 ag 1 and MITF inh 4.
`O=C(COc1ccccc1[N+](=O)[O-])Nc1ccccn1` gave TEAD-YAP inh 36*, FBW7 act 0, GPR151 ag -9 and MITF inh 3.
For S=C(NCc1ccc(Cl)cc1)Nc1ccncc1 the results were TEAD-YAP inh 44*, FBW7 act 0, GPR151 ag 1 and MITF inh 9.
For O=[N+]([O-])c1ccc(O)c(/C=N/Nc2ncccc2[N+](=O)[O-])c1 the results were TEAD-YAP inh -3, FBW7 act 0, GPR151 ag 0 and MITF inh 5.
For CCOc1ccc(NC(=O)c2ncn[nH]2)cc1 the results were TEAD-YAP inh 39*, FBW7 act 0, GPR151 ag 0 and MITF inh 0.
`Cc1nc(C)c(CN2CCC(C(=O)Nc3ccc(Oc4cccnc4)cc3)CC2)nc1C` gave TEAD-YAP inh 13, FBW7 act 0, GPR151 ag 0 and MITF inh 7.
Screening O=C(O)C1CCCN(c2nn3cc(-c4ccc(F)cc4)nc3s2)C1 (centres undefined) returned TEAD-YAP inh 85*, FBW7 act 0, GPR151 ag -13 and MITF inh -5.
